# Laboratory results from PMC7862700, “An all-to-all approach to the identification of sequence-specific readers for epigenetic DNA modifications on cytosine”.
# Columns and labels:
# Assay in all cases: DAPPL (digital affinity profiling via proximity ligation, sequencing); 10 mM Tris-HCl pH 7.5, 50 mM NaCl, 1 mM DTT, 4% glycerol, room temperature, 30 min; GST-TFs on glutathione beads, 16-mer random dsDNA library, 0.1% formaldehyde crosslink after washing; high values mean tight binding
# Conditions in all cases: protein: recombinant; tags: N-terminal GST; dsDNA, one strand shown
# [1] = target: T1, FLI1 (Homo sapiens, UniProt Q01543 1-452)
# T1 sequence: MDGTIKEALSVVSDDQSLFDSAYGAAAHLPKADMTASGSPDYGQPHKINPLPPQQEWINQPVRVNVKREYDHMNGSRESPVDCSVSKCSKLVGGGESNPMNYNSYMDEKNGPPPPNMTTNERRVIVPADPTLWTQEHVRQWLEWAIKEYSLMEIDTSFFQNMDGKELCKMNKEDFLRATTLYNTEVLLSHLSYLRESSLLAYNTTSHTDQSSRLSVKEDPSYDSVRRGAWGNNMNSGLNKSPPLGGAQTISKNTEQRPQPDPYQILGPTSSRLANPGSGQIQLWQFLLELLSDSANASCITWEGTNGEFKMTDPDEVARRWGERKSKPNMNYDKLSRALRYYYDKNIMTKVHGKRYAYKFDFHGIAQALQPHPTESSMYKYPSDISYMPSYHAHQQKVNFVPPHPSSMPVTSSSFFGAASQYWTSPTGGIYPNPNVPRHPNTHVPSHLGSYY
# How it was run: (§1)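 Human transcription factors were made in yeast as GST fusions, captured on glutathione beads and barcoded with DNA. With a tag-only sample included, the pool was incubated with 200 nmole of a random double-stranded 16-mer DNA library in Tris/NaCl/DTT/glycerol buffer at room temperature for 30 min, then crosslinked with 0.1% formaldehyde after washing, ligated by proximity, amplified and sequenced. For binding signal, each hexamer's read frequency for a factor is divided by its frequency for the tag-only sample.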
# [2] = target: T2, ELK1 (Homo sapiens, UniProt P19419 1-428)
# T2 sequence: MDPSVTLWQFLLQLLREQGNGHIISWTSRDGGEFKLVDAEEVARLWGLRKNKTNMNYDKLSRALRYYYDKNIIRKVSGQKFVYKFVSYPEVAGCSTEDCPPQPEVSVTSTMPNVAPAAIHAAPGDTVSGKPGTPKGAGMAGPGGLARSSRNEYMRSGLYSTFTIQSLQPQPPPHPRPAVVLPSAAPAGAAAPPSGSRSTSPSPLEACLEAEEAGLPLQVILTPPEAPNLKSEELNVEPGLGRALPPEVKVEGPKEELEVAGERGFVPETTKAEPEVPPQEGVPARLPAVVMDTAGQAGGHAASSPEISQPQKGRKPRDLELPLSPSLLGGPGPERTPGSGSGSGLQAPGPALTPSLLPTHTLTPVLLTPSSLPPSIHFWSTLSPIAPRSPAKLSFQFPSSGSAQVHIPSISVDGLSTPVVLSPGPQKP
# How it was run: as §1
# [3] = target: T3, GABPA (Homo sapiens, UniProt Q06546 1-454)
# T3 sequence: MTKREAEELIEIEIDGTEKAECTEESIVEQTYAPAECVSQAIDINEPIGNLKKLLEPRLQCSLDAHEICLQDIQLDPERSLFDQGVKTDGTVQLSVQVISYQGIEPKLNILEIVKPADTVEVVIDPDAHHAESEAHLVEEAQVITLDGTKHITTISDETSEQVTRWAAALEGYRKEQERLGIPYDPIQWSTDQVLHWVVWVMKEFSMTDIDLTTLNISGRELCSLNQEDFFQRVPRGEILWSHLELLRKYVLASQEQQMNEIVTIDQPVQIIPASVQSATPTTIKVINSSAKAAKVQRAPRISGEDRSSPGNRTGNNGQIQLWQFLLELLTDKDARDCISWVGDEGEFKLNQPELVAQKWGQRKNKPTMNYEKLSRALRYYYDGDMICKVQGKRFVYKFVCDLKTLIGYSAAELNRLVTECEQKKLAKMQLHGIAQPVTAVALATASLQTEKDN
# How it was run: as §1
# [4] = target: T4, ERG (Homo sapiens, UniProt P11308 1-479)
# T4 sequence: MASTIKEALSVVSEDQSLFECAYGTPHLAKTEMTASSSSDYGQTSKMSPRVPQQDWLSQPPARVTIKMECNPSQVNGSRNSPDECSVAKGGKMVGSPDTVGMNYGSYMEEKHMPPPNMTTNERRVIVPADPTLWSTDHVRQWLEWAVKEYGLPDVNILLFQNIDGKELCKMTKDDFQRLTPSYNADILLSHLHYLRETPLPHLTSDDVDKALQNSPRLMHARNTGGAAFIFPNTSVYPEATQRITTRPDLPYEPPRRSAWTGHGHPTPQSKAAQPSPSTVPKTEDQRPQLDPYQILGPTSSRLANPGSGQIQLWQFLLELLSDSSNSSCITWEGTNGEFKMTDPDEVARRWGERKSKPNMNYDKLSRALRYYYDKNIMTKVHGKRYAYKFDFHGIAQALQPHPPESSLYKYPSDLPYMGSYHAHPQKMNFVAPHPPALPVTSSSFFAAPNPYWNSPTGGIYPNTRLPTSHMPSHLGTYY
# How it was run: as §1
# [5] = target: ELF1 (Homo sapiens, UniProt P32519 1-619)
# Chain of ELF1 (P32519 whole entry): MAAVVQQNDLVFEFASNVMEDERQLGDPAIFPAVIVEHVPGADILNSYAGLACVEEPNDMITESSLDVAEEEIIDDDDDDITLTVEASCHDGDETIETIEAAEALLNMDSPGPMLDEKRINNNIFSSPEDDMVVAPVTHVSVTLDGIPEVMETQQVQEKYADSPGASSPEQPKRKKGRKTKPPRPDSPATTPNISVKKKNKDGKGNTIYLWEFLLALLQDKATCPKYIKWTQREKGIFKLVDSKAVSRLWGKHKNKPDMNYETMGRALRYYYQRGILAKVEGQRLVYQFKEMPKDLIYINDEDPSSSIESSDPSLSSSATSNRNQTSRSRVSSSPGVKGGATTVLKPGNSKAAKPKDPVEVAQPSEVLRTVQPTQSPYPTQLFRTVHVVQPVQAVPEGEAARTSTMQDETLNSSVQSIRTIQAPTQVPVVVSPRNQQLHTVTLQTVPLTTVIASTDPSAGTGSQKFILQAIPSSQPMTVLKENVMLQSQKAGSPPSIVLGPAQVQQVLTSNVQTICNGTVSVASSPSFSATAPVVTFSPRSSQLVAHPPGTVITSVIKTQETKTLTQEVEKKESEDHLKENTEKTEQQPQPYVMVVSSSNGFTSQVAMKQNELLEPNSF
# How it was run: as §1
# [6] = target: T5, EHF (Homo sapiens, UniProt Q9NZC4 1-300)
# T5 sequence: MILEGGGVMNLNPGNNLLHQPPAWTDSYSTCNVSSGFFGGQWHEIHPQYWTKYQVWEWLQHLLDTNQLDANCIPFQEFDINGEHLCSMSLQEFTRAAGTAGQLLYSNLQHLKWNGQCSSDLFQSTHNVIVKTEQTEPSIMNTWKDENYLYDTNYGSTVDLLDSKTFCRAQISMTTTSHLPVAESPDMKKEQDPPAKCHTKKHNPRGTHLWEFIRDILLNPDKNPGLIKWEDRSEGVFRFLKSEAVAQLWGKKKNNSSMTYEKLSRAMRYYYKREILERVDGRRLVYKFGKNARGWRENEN
# How it was run: as §1
# [7] = target: SPI1 (Homo sapiens, UniProt P17947 1-270)
# How it was run: as §1
# [8] = target: SPIB (Homo sapiens, UniProt Q01892 1-262)
# Chain of SPIB (Q01892 whole entry): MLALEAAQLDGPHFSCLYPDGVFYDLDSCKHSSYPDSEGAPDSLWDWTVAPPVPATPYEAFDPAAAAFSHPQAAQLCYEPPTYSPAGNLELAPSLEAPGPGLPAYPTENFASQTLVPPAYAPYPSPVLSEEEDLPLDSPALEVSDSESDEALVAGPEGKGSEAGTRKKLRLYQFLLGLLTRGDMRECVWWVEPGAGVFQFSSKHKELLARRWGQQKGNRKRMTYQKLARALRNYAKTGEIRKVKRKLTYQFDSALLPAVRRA
# How it was run: as §1
# [9] = target: T6, ELK3 (Homo sapiens, UniProt P41970 1-407)
# T6 sequence: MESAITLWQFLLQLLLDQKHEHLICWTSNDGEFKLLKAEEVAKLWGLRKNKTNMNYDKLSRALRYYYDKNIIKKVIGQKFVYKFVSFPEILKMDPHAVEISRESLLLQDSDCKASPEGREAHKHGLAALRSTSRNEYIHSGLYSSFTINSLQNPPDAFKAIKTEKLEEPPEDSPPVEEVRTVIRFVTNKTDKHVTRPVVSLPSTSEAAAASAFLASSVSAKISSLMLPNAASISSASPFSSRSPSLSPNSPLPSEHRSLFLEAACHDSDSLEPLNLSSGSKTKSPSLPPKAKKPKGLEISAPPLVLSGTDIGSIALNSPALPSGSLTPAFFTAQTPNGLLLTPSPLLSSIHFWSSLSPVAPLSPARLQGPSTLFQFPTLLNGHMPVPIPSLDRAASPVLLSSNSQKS
# How it was run: as §1
Sequence,binding signal [1],binding signal [2],binding signal [3],binding signal [4],binding signal [5],binding signal [6],binding signal [7],binding signal [8],binding signal [9]
TCTTAG,"1.22 fold enrichment (6-mer frequency, TF over GST control)","1.21 fold enrichment (6-mer frequency, TF over GST control)","1.22 fold enrichment (6-mer frequency, TF over GST control)","1.15 fold enrichment (6-mer frequency, TF over GST control)","1.25 fold enrichment (6-mer frequency, TF over GST control)","1.21 fold enrichment (6-mer frequency, TF over GST control)","1.13 fold enrichment (6-mer frequency, TF over GST control)","1.09 fold enrichment (6-mer frequency, TF over GST control)","1.11 fold enrichment (6-mer frequency, TF over GST control)"
GATGTT,"1.28 fold enrichment (6-mer frequency, TF over GST control)","1.34 fold enrichment (6-mer frequency, TF over GST control)","1.27 fold enrichment (6-mer frequency, TF over GST control)","1.28 fold enrichment (6-mer frequency, TF over GST control)","1.25 fold enrichment (6-mer frequency, TF over GST control)","1.32 fold enrichment (6-mer frequency, TF over GST control)","1.25 fold enrichment (6-mer frequency, TF over GST control)","1.2 fold enrichment (6-mer frequency, TF over GST control)","1.22 fold enrichment (6-mer frequency, TF over GST control)"
CCTAGC,"1.18 fold enrichment (6-mer frequency, TF over GST control)","1.1 fold enrichment (6-mer frequency, TF over GST control)","1.31 fold enrichment (6-mer frequency, TF over GST control)","1.14 fold enrichment (6-mer frequency, TF over GST control)","1.24 fold enrichment (6-mer frequency, TF over GST control)","1.2 fold enrichment (6-mer frequency, TF over GST control)","1.04 fold enrichment (6-mer frequency, TF over GST control)","1.26 fold enrichment (6-mer frequency, TF over GST control)","1.22 fold enrichment (6-mer frequency, TF over GST control)"
AATGGT,"1.52 fold enrichment (6-mer frequency, TF over GST control)","1.38 fold enrichment (6-mer frequency, TF over GST control)","1.36 fold enrichment (6-mer frequency, TF over GST control)","1.42 fold enrichment (6-mer frequency, TF over GST control)","1.42 fold enrichment (6-mer frequency, TF over GST control)","1.4 fold enrichment (6-mer frequency, TF over GST control)","1.43 fold enrichment (6-mer frequency, TF over GST control)","1.52 fold enrichment (6-mer frequency, TF over GST control)","1.41 fold enrichment (6-mer frequency, TF over GST control)"
CTCGCA,"1.34 fold enrichment (6-mer frequency, TF over GST control)","1.25 fold enrichment (6-mer frequency, TF over GST control)","1.29 fold enrichment (6-mer frequency, TF over GST control)","1.29 fold enrichment (6-mer frequency, TF over GST control)","1.27 fold enrichment (6-mer frequency, TF over GST control)","1.3 fold enrichment (6-mer frequency, TF over GST control)","1.27 fold enrichment (6-mer frequency, TF over GST control)","1.22 fold enrichment (6-mer frequency, TF over GST control)","1.17 fold enrichment (6-mer frequency, TF over GST control)"
ATTGCA,"1.17 fold enrichment (6-mer frequency, TF over GST control)","1.31 fold enrichment (6-mer frequency, TF over GST control)","1.19 fold enrichment (6-mer frequency, TF over GST control)","1.21 fold enrichment (6-mer frequency, TF over GST control)","1.17 fold enrichment (6-mer frequency, TF over GST control)","1.14 fold enrichment (6-mer frequency, TF over GST control)","1.19 fold enrichment (6-mer frequency, TF over GST control)","1.17 fold enrichment (6-mer frequency, TF over GST control)","1.24 fold enrichment (6-mer frequency, TF over GST control)"
GCTCCC,"1.37 fold enrichment (6-mer frequency, TF over GST control)","1.28 fold enrichment (6-mer frequency, TF over GST control)","1.34 fold enrichment (6-mer frequency, TF over GST control)","1.33 fold enrichment (6-mer frequency, TF over GST control)","1.37 fold enrichment (6-mer frequency, TF over GST control)","1.33 fold enrichment (6-mer frequency, TF over GST control)","1.26 fold enrichment (6-mer frequency, TF over GST control)","1.28 fold enrichment (6-mer frequency, TF over GST control)","1.18 fold enrichment (6-mer frequency, TF over GST control)"
